This is an account of results in PubChem BioAssay (EPA / NIEHS).

SMILES strings stand for the structures. Inconclusive results are not listed. The source made the active and inactive calls. How the source made its calls, unless noted: active means hit-call score of the fitted dose curve at least 0.9, where 1 is the maximum; inactive means score below 0.9.

The nature of test [1]: ATG_TCF_b_cat_CIS: Attagene CIS-FACTORIAL HepG2 Assay for human T-Cell-Factor with beta-catenin (TCF/b-cat) (AID 2282965). Conditions: HepG2 TCF/beta-catenin cis-reporter transcription, actives raise or lower the signal. In short, it runs like this: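 HepG2 cells transiently transfected with cis-promoter-driven multiplexed reporter units; reporter mRNA measured 24 h after dosing by RT-PCR, FAM labelling, HpaI digestion and capillary electrophoresis. Bidirectional fitting relative to DMSO baseline.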

Test [2] is described as follows: ATG_TAL_CIS: Attagene CIS-FACTORIAL HepG2 Assay for human TAL Basal Promoter (AID 2282966).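 Further: background control endpoint measuring basal TAL promoter reporter mRNA not a specific factor.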 The settings on record: HepG2 Attagene cis-factorial TAL promoter reporter; actives raise or lower the signal. In short, it runs like this: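 Fluorescence of labelled reporter cDNA fragments, resolved by capillary electrophoresis, gave the readout. Human HepG2 liver cells carried transiently transfected cis-element reporter units and were treated for 24 hours; activity was fitted bidirectionally against DMSO.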

A short description of test [3]: ATG_TGFb_CIS: Attagene CIS-FACTORIAL HepG2 Assay for human Transforming Growth Factor (TGF) (AID 2282967). Conditions: HepG2 Attagene CIS TGFb reporter, mRNA transcription; actives raise or lower the signal. In short, it runs like this:
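Endogenous TGFB1-linked transcription factor activity read as reporter mRNA via RT-PCR and capillary electrophoresis, 24 h after dosing transiently transfected HepG2 cells. Gain or loss of signal fitted relative to DMSO.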

Test [4] is described as follows: ATG_VDRE_CIS: Attagene CIS-FACTORIAL HepG2 Assay for human Vitamin D Receptor Element (VDRE) (AID 2282968). Conditions: HepG2 VDRE cis-reporter transcription, actives raise or lower the signal. An outline of the steps: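 Cell-based multiplexed reporter format in human liver HepG2 cells, 24 h post-dose. Fluorescence from capillary electrophoresis of reporter cDNA gives the signal, with DMSO as negative control and baseline.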

Test [5] has as its target Estrogen receptor (Homo sapiens) (UniProt P03372). Kind of test: ATG_ERa_TRANS: Attagene TRANS-FACTORIAL HepG2 Assay for human Estrogen Receptor alpha (ERa) (AID 2282970; active means hit-call score of the fitted dose curve at least 0.9, where 1 is the maximum). The settings on record: HepG2 Attagene TRANS ERa GAL4 reporter, mRNA. An outline of the steps: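 Human liver HepG2, transient transfection of multiple GAL4-UAS reporter units; TRANS format (exogenous NR-Gal4 chimera). 24 h dosing. Readout: reporter mRNA, RT-PCR, 6-FAM primer extension, HpaI digest, capillary electrophoresis. Positive direction vs DMSO.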

Test [6] addresses X-box-binding protein 1 (Homo sapiens) (UniProt P17861). Nature of the test: ATG_Xbp1_CIS: Attagene CIS-FACTORIAL HepG2 Assay for human X-box Binding Protein 1 (XBP1) (AID 2282972). The settings on record: HepG2 XBP1 cis-element reporter, Attagene multiplex; actives raise or lower the signal. In short, it runs like this: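 HepG2 cells transiently transfected with multiple cis-element reporter units report endogenous TF activity; 24 h exposure, then reporter mRNA measured by RT-PCR, 6-FAM labelling, HpaI digestion and capillary electrophoresis. Bidirectional fitting versus DMSO.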

Test [7] can be described thus: ATG_M_19_TRANS: Attagene TRANS-FACTORIAL HepG2 Assay for M19 Transcription Factor (Internal Marker) (AID 2282974; active means hit-call score of the fitted dose curve at least 0.9, where 1 is the maximum). The settings on record: HepG2 Attagene TRANS-FACTORIAL M19 internal marker reporter. An outline of the steps:
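Fluorescence of 6-FAM-labelled reporter cDNA fragments, separated by capillary electrophoresis, served as the readout. These derived from HepG2 cells carrying transfected GAL4-UAS reporter units after 24 h dosing, with DMSO as negative control.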

Test [8] deals with Androgen receptor (Homo sapiens) (UniProt P10275). Nature of the test: ATG_AR_TRANS: Attagene TRANS-FACTORIAL HepG2 Assay for human Androgen Receptor (AR) (AID 2282973; active means hit-call score of the fitted dose curve at least 0.9, where 1 is the maximum). Conditions: HepG2 Attagene TRANS-FACTORIAL AR reporter transcription. The procedure: ATG_TRANS is a cell-based, multiplexed-readout assay that uses HepG2, a human liver cell line, with measurements taken at 24 hours after chemical dosing in a 24-well plate.ATG_AR_TRANS is one of 30 assay component(s) measured or calculated from the ATG_TRANS assay. It is designed to make measurements of mRNA induction, a form of inducible reporter, as detected with fluorescence intensity signals by Reverse transcription polymerase chain reaction (RT-PCR) and Capillary electrophoresis technology.Data from the assay component ATG_AR_TRANS was analyzed into 1 assay endpoint. This assay endpoint, ATG_AR_TRANS, was analyzed in the positive analysis fitting direction relative to DMSO as the negative control and baseline of activity. Using a type of inducible reporter, measures of mRNA for gain-of-signal activity can be used to understand the reporter gene at the transcription factor-level as they relate to the gene AR. Furthermore, this assay endpoint can be referred to as a primary readout, because this assay has produced multiple assay endpoints where this one serves a reporter gene function. To generalize the intended target to other relatable targets, this assay endpoint is annotated to the nuclear receptor intended target family, where the subfamily is steroidal.
Sequence of Androgen receptor (Homo sapiens) (P10275 whole entry, looked up): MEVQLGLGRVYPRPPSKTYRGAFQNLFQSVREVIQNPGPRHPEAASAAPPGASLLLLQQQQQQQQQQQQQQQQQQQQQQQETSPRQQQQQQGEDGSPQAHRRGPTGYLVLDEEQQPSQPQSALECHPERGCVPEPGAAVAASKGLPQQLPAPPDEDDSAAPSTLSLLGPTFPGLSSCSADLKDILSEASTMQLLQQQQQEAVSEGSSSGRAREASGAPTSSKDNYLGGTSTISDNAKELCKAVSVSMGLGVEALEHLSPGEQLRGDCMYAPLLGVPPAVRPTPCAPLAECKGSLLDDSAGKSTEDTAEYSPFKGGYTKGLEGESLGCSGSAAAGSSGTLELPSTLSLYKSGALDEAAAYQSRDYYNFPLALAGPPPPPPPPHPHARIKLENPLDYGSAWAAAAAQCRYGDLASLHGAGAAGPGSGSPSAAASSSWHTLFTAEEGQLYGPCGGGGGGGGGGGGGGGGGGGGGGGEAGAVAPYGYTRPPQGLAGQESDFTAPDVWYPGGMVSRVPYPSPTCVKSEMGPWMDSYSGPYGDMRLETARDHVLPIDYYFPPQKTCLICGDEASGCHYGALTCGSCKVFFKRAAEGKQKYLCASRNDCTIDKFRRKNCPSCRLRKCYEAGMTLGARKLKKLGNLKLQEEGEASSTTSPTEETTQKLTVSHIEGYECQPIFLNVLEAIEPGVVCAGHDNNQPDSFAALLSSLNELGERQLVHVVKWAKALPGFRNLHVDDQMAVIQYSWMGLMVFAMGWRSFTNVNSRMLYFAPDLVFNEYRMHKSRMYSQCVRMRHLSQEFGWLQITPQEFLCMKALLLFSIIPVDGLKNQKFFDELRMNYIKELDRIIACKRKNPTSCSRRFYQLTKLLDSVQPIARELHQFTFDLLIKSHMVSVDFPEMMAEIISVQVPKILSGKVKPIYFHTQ
Human liver HepG2 cells are transiently transfected with multiple reporter transcription units (MRTUs) in 6-well plates using FuGene 6 reagent (Roche; 3 ml FuGene/1 mg DNA). The MRTU constructs are regulated by a cis-regulating element (promoter). […] A major difference between the CIS and TRANS system is that in CIS activities of endogenous TFs are measured, whereas the TRANS assay evaluates changes in activities of exogenous, chimeric NR-Gal4 proteins. […] At the end of 24 hour incubation, total RNA was isolated using TriZol reagent (Invitrogen). The isolated RNA is then reverse-transcribed using oligo(dT) primer and Mo-MLV reverse transcriptase (Invitrogen) with DNAse I (Ambion) treatment for 30 min. The one-tenth of the produced cDNA was amplified by PCR using Taq DNA polymerase (Invitrogen) and two reporter sequence-specific primers. The PCR products were fluorescently labeled by primer extension with 6-arboxyfluorescein (6-FAM) 5'-labeled reporter sequence-specific primer (2 min at 95 C, 20 s at 68 C and 10 min at 72 C) and these products were digested with 5U of HpaI (New England Biolabs) for 2h at 37 C. The fragments were purified using Qiaquick PCR columns (Qiagen), analyzed on an ABI 3130xL genetic analyzer (Applied Biosystems) with peak positions identified by using a set of X-rhodamine (ROX)-labeled MapMarker1000 molecular weight standards (BioVentures). The raw capillary electrophoresis data was processed using Attagraph software (Attagene).

Sequence of Estrogen receptor (Homo sapiens) (P03372 whole entry, looked up, the tested form may be a part): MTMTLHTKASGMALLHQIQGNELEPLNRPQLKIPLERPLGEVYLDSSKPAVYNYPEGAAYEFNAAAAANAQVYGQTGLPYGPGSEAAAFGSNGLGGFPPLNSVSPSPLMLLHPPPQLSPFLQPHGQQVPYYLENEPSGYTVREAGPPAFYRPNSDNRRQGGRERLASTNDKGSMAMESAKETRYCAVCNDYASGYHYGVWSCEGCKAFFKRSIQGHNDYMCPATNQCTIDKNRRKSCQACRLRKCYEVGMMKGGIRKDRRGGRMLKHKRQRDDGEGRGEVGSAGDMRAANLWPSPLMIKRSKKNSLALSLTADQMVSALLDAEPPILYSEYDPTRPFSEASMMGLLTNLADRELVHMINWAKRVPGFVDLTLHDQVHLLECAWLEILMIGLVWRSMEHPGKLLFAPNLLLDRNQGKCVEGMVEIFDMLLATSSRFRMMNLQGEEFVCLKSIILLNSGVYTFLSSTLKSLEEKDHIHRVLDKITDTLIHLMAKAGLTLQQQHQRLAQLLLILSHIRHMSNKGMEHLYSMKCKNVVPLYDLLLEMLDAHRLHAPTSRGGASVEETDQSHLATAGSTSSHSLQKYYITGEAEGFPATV
Sequence of X-box-binding protein 1 (Homo sapiens) (P17861 whole entry, looked up): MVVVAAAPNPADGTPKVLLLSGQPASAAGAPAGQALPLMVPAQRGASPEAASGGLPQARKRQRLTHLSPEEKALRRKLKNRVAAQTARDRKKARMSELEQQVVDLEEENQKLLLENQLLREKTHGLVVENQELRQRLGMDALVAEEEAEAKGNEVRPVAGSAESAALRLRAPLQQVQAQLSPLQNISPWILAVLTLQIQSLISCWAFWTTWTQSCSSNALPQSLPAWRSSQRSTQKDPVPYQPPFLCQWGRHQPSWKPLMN

For orientation: AC50 means the concentration at which the activity in the assay is half-maximal. Regarding `CN=C=S`, the result in test [1], in test [2], in test [3], in test [5] and in test [6] was inactive. In addition, the AC50 in test [4] was 50 µM (active).

On to `CC(C)=CC1C(C(=O)OCc2coc(Cc3ccccc3)c2)C1(C)C` (centres undefined), for which the compound was called inactive in test [1], in test [2], in test [3], in test [6] and in test [7]. Also, the AC50 in test [4] is 14.5 µM (active); in test [5], 19.6 µM (active).

`Cc1ccc(N=CN(C)C=Nc2ccc(C)cc2C)c(C)c1`: the outcome in test [1], in test [2], in test [3], in test [4] and in test [6] was inactive.

For the compound `CCCN(CC)CC1COC2(CCC(C(C)(C)C)CC2)O1` (centres undefined), the result in test [1], in test [2], in test [5] and in test [7] was inactive. Further, the AC50 in test [3] was 19.9 µM (active); in test [4] it was 9.19 µM (active); in test [6], 25.3 µM (active).

Consider `Clc1nc(Cl)nc(Nc2ccccc2Cl)n1`, for which the compound was called inactive in test [1], in test [2], in test [3], in test [4], in test [6] and in test [7].

`CCOc1nc(F)cc2nc(S(=O)(=O)Nc3c(Cl)cccc3Cl)nn12`: the result in test [1], in test [2], in test [3], in test [4], in test [6] and in test [7] was inactive.

On to `N#Cc1c(Cl)cccc1Cl`, for which the compound was classed as inactive in test [1], in test [2], in test [3], in test [5], in test [6] and in test [7].

On to `Nc1cnn(-c2ccccc2)c(=O)c1Cl`, for which the compound was classed as inactive in test [1], in test [2], in test [3], in test [4], in test [5] and in test [6]. Also, in test [7], the result was inactive.

In the case of `CC1(C)C(C=C(Cl)Cl)C1C(=O)OC(C#N)c1cccc(Oc2ccccc2)c1` (centres undefined), the compound was called inactive in test [1], in test [2], in test [3], in test [6] and in test [7]. Also, the AC50 in test [4] was 4.91 µM (active); in test [5], 19.7 µM (active).

Consider `CCOC(=O)C(C)OC(=O)c1cc(Oc2ccc(C(F)(F)F)cc2Cl)ccc1[N+](=O)[O-]` (centres undefined), for which the call in test [1], in test [2], in test [3] and in test [6] was inactive. The AC50 in test [5] was 50 µM (active).

As to `COc1ccc(-c2ccccc2)cc1NNC(=O)OC(C)C`, the result in test [1], in test [2], in test [3], in test [5] and in test [8] was inactive. The AC50 in test [4] was 7.63 µM (active); in test [6] it was 50 µM (active).

As to `CC(C)N1C(=O)N(c2ccccc2)CSC1=NC(C)(C)C`, the compound was called inactive in test [1], in test [2], in test [3], in test [4], in test [5] and in test [6]. Moreover, the outcome in test [8] and in test [7] was inactive.

For the compound `CC1(C)CCC(=Cc2ccc(Cl)cc2)C1(O)Cn1cncn1` (centres undefined), the compound was called inactive in test [1], in test [2], in test [3], in test [5], in test [6] and in test [7]. Besides, the AC50 in test [4] is 8.04 µM (active).

Take `COP(=S)(OC)SCn1nnc2ccccc2c1=O`: the result in test [1], in test [2], in test [3] and in test [7] was inactive. Further, the AC50 was 10.3 µM (active) in test [4], 45.4 µM (active) in test [5] and 18.7 µM (active) in test [6].

Take `CCN(CC)c1nc(C)cc(OP(=S)(OC)OC)n1`: the call in test [1], in test [2], in test [3] and in test [7] was inactive. In addition, the AC50 in test [4] is 25.4 µM (active); in test [5] it was 15.5 µM (active); in test [6] it was 50 µM (active).

Take `CCN(CC)C(=O)C(C)Oc1cccc2ccccc12` (centres undefined): the outcome in test [1], in test [2], in test [3], in test [6] and in test [7] was inactive. In test [5], the AC50 was 29.8 µM (active).

For `O=c1n(Cl)c(=O)n(Cl)c(=O)n1Cl`, the compound was called inactive in test [1], in test [2], in test [3], in test [4], in test [5] and in test [6]. In addition, the compound was classed as inactive in test [7].

Regarding `Clc1cccc(C(Cl)(Cl)Cl)n1`, the compound was called inactive in test [1], in test [2], in test [3], in test [5], in test [6] and in test [8]. Also, the compound was classed as inactive in test [7].

Turning to `COCC(C)N(C(=O)CCl)c1c(C)csc1C` (centres undefined), the call in test [1], in test [2], in test [3], in test [5] and in test [6] was inactive. In test [4], the AC50 was 1.84 µM (active).
